DT40 TDP1 no CPT: qHTS for Inhibitors of human tyrosyl-DNA phosphodiesterase 1 (TDP1): qHTS in cells in absence of CPT | DT40 Tdp1-/- hTDP1 cells, no CPT, ATP luminescence, 48 h | Potency, µM (top dose mostly 46.2 µM), without a hit: at the top dose activity change, negative = growth inhibition, most hits filed as inhibitors | 420,000 tested, 15% active | AID 686978, 2013; note: potency is the fitted concentration of half-maximal effect; % is set by controls: 0 for no effect and ±100 for the full control effect; nearly all actives have a fitted effect of over 55% in size
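Chicken DT40 Tdp1-/- cells complemented with human TDP1, screened without camptothecin (DMSO vehicle only), 400 cells/well. Compounds pin-transferred, cells incubated at 37 °C for at least 48 hr. Growth read as ATP-dependent luminescence (CellTiter-Glo, 30 min at RT).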
IL1B secr inh: qHTS for Inhibitors of Inflammasome Signaling: IL-1-beta AlphaLISA Primary Screen; THP-1 LPS/ATP IL-1B secretion, AlphaLISA, 16 h; stronger effect = lower value; activity change, % at 57.5 µM; 360,000 tested, 4.7% active; AID 743279, 2014; in the data active = activity change below about -50%; inconclusive = mostly about -30% to -49%; note: % is set by controls: 0 for no effect and ±100 for the full control effect
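THP-1 cells pretreated 1 hr with compounds (up to 57.5 uM final), then stimulated with LPS (250 ng/mL final) plus ATP (1.25 mM final); secreted IL-1B measured by AlphaLISA after 16 hr, decreased signal indicating inhibition.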
TGFb SMAD3 inh: qHTS for Inhibitors of TGF-b | HepG2 CAGA-GFP TGF-b/SMAD3 reporter, GFP fluorescence, 18 h; TGF-beta stimulated, 500 pg/mL final | Potency, µM (highest dose often 46.1 µM), inactives show top-dose activity, negative = inhibition, most hits filed as inhibitors | 410,000 tested, 1.2% active | AID 588855, 2011; note: potency is the fitted concentration of half-maximal effect; % is set by controls: 0 for no effect and ±100 for the full control effect; nearly all actives have a fitted effect of over 65% in size
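First, reporter cells (HEPG2 CAGA-GFP) rested 2 h at 37 degrees C. Next, compounds were pinned in and TGF-beta added to 500 pg/mL final. After 18 h, GFP was imaged per cell and summed per well.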
HepG2 viability: qHTS for Inhibitors of TGF-b: Cytotox Counterscreen. HepG2 CAGA-GFP viability, ATP luminescence, 18 h. Potency, µM (doses to about 46.1 µM), for the others: top-dose activity change, negative = cytotoxicity, most hits filed as cytotoxic. 410,000 tested, 0.76% active. AID 588856, 2011; note: potency is the fitted concentration of half-maximal effect
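CellTiter-Glo luminescence gave cytotoxicity after 18 hours at 37 degrees C. The cells were HepG2 CAGA-GFP in 1% FBS DMEM, stimulated with 500 pg/mL TGF-beta after compound addition. %Activity was normalised to no-cell wells (complete cell-killing) and DMSO (no toxicity), and curves were fitted and classified.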
ASM inhibitor: Inhibitors of Secretory Acid Sphingomyelinase (S-ASM): qHTS | Sphingomyelin phosphodiesterase (Homo sapiens), P17405 | placental ASM, HMU-PC fluorogenic substrate, 60 min | Potency, µM (doses to about 57.5 µM), inactives show at the top dose activity change, negative = inhibition, most hits filed as inhibitors | 340,000 tested, 0.006% active | AID 504937, 2011; note: potency is the fitted concentration of half-maximal effect
Target sequence (P17405 47-631 limits assumed): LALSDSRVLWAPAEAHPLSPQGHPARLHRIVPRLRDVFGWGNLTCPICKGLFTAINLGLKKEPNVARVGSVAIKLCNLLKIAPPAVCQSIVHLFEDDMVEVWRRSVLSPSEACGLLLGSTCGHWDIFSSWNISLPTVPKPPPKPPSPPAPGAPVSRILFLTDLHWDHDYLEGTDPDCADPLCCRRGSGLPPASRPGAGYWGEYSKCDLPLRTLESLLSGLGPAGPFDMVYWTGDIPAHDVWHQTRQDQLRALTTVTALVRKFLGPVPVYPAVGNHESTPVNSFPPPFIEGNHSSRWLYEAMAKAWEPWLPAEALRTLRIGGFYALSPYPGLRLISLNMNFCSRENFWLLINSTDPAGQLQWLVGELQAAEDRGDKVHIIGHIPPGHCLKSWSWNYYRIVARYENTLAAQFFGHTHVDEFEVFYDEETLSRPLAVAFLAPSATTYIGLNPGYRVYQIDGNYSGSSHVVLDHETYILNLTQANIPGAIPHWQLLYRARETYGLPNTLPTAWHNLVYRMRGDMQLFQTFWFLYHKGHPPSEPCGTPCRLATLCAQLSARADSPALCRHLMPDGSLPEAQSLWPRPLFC
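HMU-PC0 cleavage (9 uM final) by human placental ASM, 60 min at 37 °C following 10 min compound exposure at RT; stopped at pH 10, fluorescence Ex 386/Em 447 nm.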
DT40 TDP1 CPT: qHTS for Inhibitors of human tyrosyl-DNA phosphodiesterase 1 (TDP1): qHTS in cells in presence of CPT; chicken DT40 Tdp1-/-;hTDP1 cells + 20 nM CPT, ATP luminescence, 48 h; Potency, µM (series often up to 46.2 µM), for the others: at the top dose activity change, negative = growth inhibition, hits mostly inhibitors; 420,000 tested, 12% active; note: potency is the fitted concentration of half-maximal effect; % is set by controls: 0 for no effect and ±100 for the full control effect; nearly all actives have a fitted effect of over 55% in size
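Chicken DT40 Tdp1-/- cells stably complemented with human TDP1 were seeded at 400 cells/well in medium containing 20 nM camptothecin, exposed to pin-transferred compounds, and grown at 37 °C for at least 48 hr. Viability was read as ATP luminescence.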
Starred values were filed as active, the others as inactive. In the library only some 19% were active in any assay of this set; here they are far more common. Unless noted, calls come from the whole dose curve; as a rule, active = well fitted curve in the direction sought with a large enough effect; inconclusive = small, poorly fitted or top-dose-only effect, or another doubt; inactive = no such curve, though single readings can be large; an effect the other way counts as inactive or inconclusive.

Results for Cc1cccc(-c2nc(S(=O)(=O)c3ccccc3)c(N3CCN(c4ccccc4)CC3)o2)c1 ?
DT40 TDP1 no CPT: 7.31µM*; TGFb SMAD3 inh: 0.8%; HepG2 viability: -0.1%; DT40 TDP1 CPT: 18.4µM*

Results for NC(CO)c1csc(NC(=O)Nc2ccccc2Cc2ccccc2)n1 (stereo unspecified) ?
DT40 TDP1 no CPT: inconclusive; IL1B secr inh: -13.3; TGFb SMAD3 inh: 15.5%; HepG2 viability: 4.0%; DT40 TDP1 CPT: inconclusive

What do the screens show for `Cn1ccc2c(-c3ccc(C(F)(F)F)cc3)cc3c(c21)C1CCC3C1` (stereo unspecified)?
DT40 TDP1 no CPT: inconclusive; IL1B secr inh: 56.2; TGFb SMAD3 inh: inconclusive; HepG2 viability: -28.6%; DT40 TDP1 CPT: inconclusive

What do the screens show for `C=CCn1c(=N)n(CC(=O)c2ccc(Cl)cc2)c2ccccc21`?
DT40 TDP1 no CPT: inconclusive; IL1B secr inh: -90.1*; TGFb SMAD3 inh: 0.0%; HepG2 viability: -17.7%; ASM inhibitor: -2.7%; DT40 TDP1 CPT: 9.2µM*

How did C[C@H](NC(=O)OC(C)(C)C)c1nnc(SCC(=O)Nc2cccc(Cl)c2)o1 do in these assays?
DT40 TDP1 no CPT: 16.6%; IL1B secr inh: -1.1; TGFb SMAD3 inh: -0.3%; HepG2 viability: 0.6%; ASM inhibitor: -0.2%; DT40 TDP1 CPT: -24.8%

How did N#C/C(=C\c1ccc(O)cc1)C(=O)NCC1CCCO1 (stereo unspecified) do in these assays?
TGFb SMAD3 inh: 19.1%; HepG2 viability: -2.2%

How did O=C(CSc1nc2nn(-c3ccccc3)c(=O)c-2c2n1CCCCC2)NCCCc1ccccc1 do in these assays?
DT40 TDP1 no CPT: 4.0%; IL1B secr inh: -59.8*; TGFb SMAD3 inh: inconclusive; HepG2 viability: 0.7%; ASM inhibitor: -12.3%; DT40 TDP1 CPT: 1.6%

Results for CCN(CC)C(=O)[C@H]1C[C@H](CC(=O)NCCc2ccccn2)C(=O)N2CCc3c([nH]c4cc(-c5ccco5)ccc34)[C@]12C ?
DT40 TDP1 no CPT: inconclusive; IL1B secr inh: 3.9; TGFb SMAD3 inh: inconclusive; HepG2 viability: -6.8%; ASM inhibitor: 17.5%; DT40 TDP1 CPT: 18.4µM*

What do the screens show for `Cn1c2cc(C#N)sc2c2cnn(Cc3ccc(F)cc3)c(=O)c21`?
TGFb SMAD3 inh: -6.3%; HepG2 viability: 13.1%; ASM inhibitor: -5.6%

What do the screens show for `Cc1cccc(CCN2C(N(C)C)=NC[C@@H]2C)c1`?
DT40 TDP1 no CPT: inconclusive; IL1B secr inh: 19.7; TGFb SMAD3 inh: 1.0%; HepG2 viability: 0.5%; ASM inhibitor: 3.6%; DT40 TDP1 CPT: inconclusive

How did COc1ccc(C(=S)N2CCCCC2)cc1Br do in these assays?
DT40 TDP1 no CPT: -12.3%; IL1B secr inh: 3.2; TGFb SMAD3 inh: -0.7%; HepG2 viability: 4.2%; ASM inhibitor: -0.2%; DT40 TDP1 CPT: 14.2%

Results for Cc1ccc2[nH]c3nc(NN)nnc3c2c1 ?
DT40 TDP1 no CPT: inconclusive; IL1B secr inh: 20.0; TGFb SMAD3 inh: 0.0%; HepG2 viability: -26.5%; ASM inhibitor: 5.6%; DT40 TDP1 CPT: 23.1µM*

How did CCOc1ccccc1NC(=O)Nc1ccc2nc(N3CCN(C)CC3)cc(C)c2c1 do in these assays?
DT40 TDP1 no CPT: 23.1µM*; TGFb SMAD3 inh: inconclusive; HepG2 viability: 7.94µM*; DT40 TDP1 CPT: inconclusive

Results for Cc1ccc(N2C(=O)c3cccc4c([N+](=O)[O-])ccc(c34)C2=O)c2cccnc12 ?
DT40 TDP1 no CPT: 0.731µM*; IL1B secr inh: 13.3; TGFb SMAD3 inh: 0.1%; HepG2 viability: 12.8%; ASM inhibitor: -1.3%; DT40 TDP1 CPT: 0.82µM*

How did O=C(Cn1cc(S(=O)(=O)Cc2ccccc2Cl)c2ccccc21)NCc1ccccc1Cl do in these assays?
DT40 TDP1 no CPT: inconclusive; TGFb SMAD3 inh: inconclusive; HepG2 viability: -26.2%; DT40 TDP1 CPT: inconclusive

How did Cn1cccc1C(=O)NCC1COc2ccccc2O1 (stereo unspecified) do in these assays?
DT40 TDP1 no CPT: -22.4%; IL1B secr inh: 0.3; TGFb SMAD3 inh: -2.2%; HepG2 viability: -0.4%; ASM inhibitor: 5.4%; DT40 TDP1 CPT: -9.3%

How did C#CCN1C=CC(=O)[C@@H](OC(=O)Nc2ccc(Br)cc2)[C@H]1c1ccccc1Br do in these assays?
DT40 TDP1 no CPT: inconclusive; IL1B secr inh: -24.6; TGFb SMAD3 inh: 12.6µM*; HepG2 viability: -32.7%; ASM inhibitor: -20.0%; DT40 TDP1 CPT: inconclusive

What do the screens show for `O=C(Cn1cc(S(=O)(=O)Cc2ccccc2Cl)c2ccccc21)Nc1cccc(C(F)(F)F)c1`?
DT40 TDP1 no CPT: inconclusive; TGFb SMAD3 inh: inconclusive; HepG2 viability: 15.8µM*; DT40 TDP1 CPT: inconclusive

Results for CC(CCc1ccc(O)cc1)NCc1ccc(Br)cc1 (stereo unspecified) ?
DT40 TDP1 no CPT: 16.4µM*; IL1B secr inh: -10.8; TGFb SMAD3 inh: inconclusive; HepG2 viability: -24.1%; ASM inhibitor: -0.3%; DT40 TDP1 CPT: 11.6µM*

What do the screens show for `CCC(=O)OC(OP(=O)(CCCCc1ccccc1)CC(=O)N1C[C@H](C2CCCCC2)C[C@H]1C(=O)O)C(C)C` (stereo partly specified)?
DT40 TDP1 no CPT: -5.3%; DT40 TDP1 CPT: 8.1%

What do the screens show for `Cc1ccc(NC(=S)NCCC2=CCCCC2)cc1`?
DT40 TDP1 no CPT: 23.1µM*; IL1B secr inh: 10.1; TGFb SMAD3 inh: 0.3%; HepG2 viability: -19.0%; ASM inhibitor: -2.1%; DT40 TDP1 CPT: inconclusive

What do the screens show for `COc1cccc(CN(C)C(=O)c2ccc(S(=O)(=O)Nc3ccccc3C)cc2)c1OC`?
DT40 TDP1 no CPT: -46.1%; IL1B secr inh: -27.8; TGFb SMAD3 inh: 4.9%; HepG2 viability: -2.9%; DT40 TDP1 CPT: -26.7%

How did CC(CCc1ccccc1)NCC#N (stereo unspecified) do in these assays?
DT40 TDP1 no CPT: 25.4%; IL1B secr inh: 0.0; TGFb SMAD3 inh: 0.5%; HepG2 viability: -0.8%; ASM inhibitor: 0.1%; DT40 TDP1 CPT: -25.5%

What do the screens show for `COc1ccc(/C=C/c2cc(-c3ccc(C)cc3)o[n+]2C)cc1`?
DT40 TDP1 no CPT: 0.259µM*; IL1B secr inh: -119.9*; TGFb SMAD3 inh: 10µM*; HepG2 viability: -50.8%; ASM inhibitor: 309.3%; DT40 TDP1 CPT: 0.259µM*
